# In PubChem BioAssay (NCI):
# The panel holds about 83,000 compounds, 20% with a hit somewhere; the sample as a whole holds those more often.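 Growth was measured after 48 h exposure to one concentration of compound in 96-well plates. Values under 10 count as active.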 Unmarked numbers belong to inactive results. Calls of active or inactive are those of the source.
# Test system: HL-60(TB) leukemia
# Assay: NCI-60 one-dose screen, 48 h (100 = growth as untreated, 0 = no growth, -100 = all killed)
# Details: 10 µM unless noted
row,SMILES,growth
1,Clc1ccc(-c2nc(C(Cl)Cl)nc3cc(-c4ccccc4)nn23)cc1,5.27% (active)
2,O=C(CSSCC(=O)c1ccc(Cl)cc1)c1ccc(Cl)cc1,44.7%
3,COc1cccc(NC(=O)c2sc3nc4c(cc3c2N)C(=O)CCC4)c1,-2.55% (active)
4,Nc1ccc(-c2ccc(-c3ccccc3N)c3[nH]c4ccccc4c23)cc1,5.47% (active)
5,Cc1cn(C2CCCCC2)c(=O)[nH]c1=O,96.7%
6,CCOC(=O)c1sc(NC(=O)COc2cccc(/C=C3\Cc4ccc(Cl)cc4C3=O)c2)nc1C,120%
7,COc1ccc(-c2n[nH]nc2-c2cc3ccccc3s2)cc1O,2.49% (active)
8,O=CN1N=C(c2ccc3c(c2)OCO3)CC1c1cccc(Nc2ccnc3cc(C(F)(F)F)ccc23)c1 (stereo not given),72.8%
9,Cn1cc(-c2noc(C(=O)c3cn(C)c4ncc(Br)cc34)n2)c2ccccc21,103%
10,Cn1c(=O)c2c(nc(Cl)n2CCl)n(C)c1=O,45.7%
11,C#C[C@H]1CCCCCC1O (stereo not given in full),96.1%
12,COc1ccc(/C=C/c2nc(N3CCOCC3)c3nc(Cl)c(Cl)cc3n2)cc1OC,91.9%
13,COc1ccc(N=C2NN=C(c3c[nH]c4ccccc34)CS2)cc1OC,47%
14,O=C(O)COc1ccc(OCC(=O)O)cc1,-1.78% (active)
15,CC(=O)OCC(=O)[C@@]1(O)CC[C@H]2[C@@H]3CC(=C(Br)Br)C4=CC(=O)CC[C@]4(C)[C@H]3C(=O)C[C@@]21C,90.1%
16,CN1C(=O)/C(=C/c2ccc(C(=O)Nc3ncc(Cc4cccc(Cl)c4)s3)cc2)SC1=S,88.2%
17,Oc1ccc(Nc2ccccc2)cc1,66.5%
18,NC1=CC(=O)C(=O)c2cccnc21,106%
19,Cc1cccc2c1NC(=O)[C@@]21[C@H](C(=O)c2ccccc2)[C@]2(C(=O)Nc3ccccc32)[C@H]2CCCN21,14.6% [100 µM]
20,CN(Cc1cnc2nc(N)nc(N)c2n1)c1ccc(C(=O)NC(CCC(=O)O)C(=O)O)cc1 (stereo not given),29.5%

row,SMILES,growth
1,O=C(CSc1nc2ccc([N+](=O)[O-])cc2[nH]1)Nc1cccc([N+](=O)[O-])c1,57.5%
2,O=C1Nc2ccccc2/C1=C/C(=O)c1ccc(N2CCCCC2)cc1,-6.32% (active)
3,O=C(/C=C\c1ccc(OCCCCCC[P+](c2ccccc2)(c2ccccc2)c2ccccc2)cc1)c1ccc2c(c1)OCCO2,-13.2% (active)
4,c1ccc(-c2nn(-c3ccccc3)[n+](-c3cccc4ccccc34)n2)cc1,-25.8% (active)
5,O=[N+]([O-])c1ccc(Oc2nc(Nc3ccc(O[C@H]4CO[C@H]5[C@@H]4OC[C@@H]5O)c(Cl)c3)ncc2F)c(Cl)c1,25.6%
6,C=CCSc1nnc(COc2ccc3c(C)c(Cc4ccccc4)c(=O)oc3c2C)o1,96.1%
7,COc1cc(OC)c(C(=O)/C=C/c2cc3c(cc2OCc2ccccc2)OC(C)(C)CC3)cc1CC=C(C)C,-28.5% (active)
8,COC(=O)C(O)c1ccccc1 (stereo not given),109%
9,Clc1cccc(Cl)c1Nc1ccc2nnc(-c3ccncc3)n2n1,88.7%
10,Oc1[nH]c2ccc(Cl)cc2c1/C=c1/ccc2c(c1)N=C(c1cccs1)N=2,98.4%
11,CCOc1ccccc1C(=O)/C=C/c1cc2ccccc2[nH]c1=O,-7.94% (active)
12,CC(CN1CCN(CCOCCO)CC1)CN1c2ccccc2Sc2ccc(Cl)cc21 (stereo not given),80.8%
13,COC(=O)C1(C(=O)OC)C2C(=O)C3C(C21)C3(C(=O)OC(C)(C)C)C(=O)OC(C)(C)C (stereo not given),96.6%
14,O=C(CCCl)OCCOc1ccccc1,101%
15,O=Nc1c(-c2cccc([N+](=O)[O-])c2)nc2ncccn12,0.307% (active)
16,Cc1ccc(C2CC(c3ccc(Nc4ccnc5cc(Cl)ccc45)cc3)=NN2C=O)cc1 (stereo not given),9.36% (active)
17,COc1ccc2nc3cc(Cl)ccc3c(NCCN)c2c1,-51.5% (active)
18,O=C(N/N=C/c1ccc([N+](=O)[O-])cc1)c1ccccc1Nc1ccnc(C(F)(F)F)c1,78.4%
19,COc1cc(/C=C2\CCC/C(=C\c3cc(CN4CCCCC4)c(O)c(OC)c3)C2=O)cc(CN2CCCCC2)c1O,92.7%
20,CCc1ccc(-c2ccc(Nc3ccccc3)nn2)cc1S(N)(=O)=O,47.4%
